# NPC1 promoter act – NPC1 promoter activation | Huh7 NPC1 promoter luciferase reporter, 24 h | Potency, µM (series often up to 9.22 µM), most hits filed as activators | 320,000 tested, 2.4% active; further: nearly all actives have a fitted effect of over 60% in size
#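 Cells: Huh7 expressing luciferase under the NPC1 promoter, 1500/well. Seeded 2 h, compound added, incubated 24 h at 37 °C. Luciferase reagent, 10 min ambient, then luminescence.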
# ELG1 genotox – inducers of genotoxicity in HEK293T ELG1-luciferase cells. HEK293T ELG1-luciferase reporter, luminescence, 16 h. 330,000 tested, 1.3% active. AID 504466. Potency, µM (top dose mostly 46 µM), most hits filed as activators; further: nearly all actives have a fitted effect of over 60% in size
#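 Luminescence read-out: rising ELG1-luciferase signal, reflecting elevated ELG1 protein under genetic stress, flags genotoxic compounds. Cells were treated for 16 hr at 37 °C before ONE-Glo detection.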
# SMN2 splice up – enhancers of SMN2 splice variant expression | HEK293 SMN2-luciferase splicing reporter, luminescence, 30-36 h | AID 1458 | 210,000 tested, 2.8% active | Potency, µM (titrated, usually from 46.1 µM), most hits filed as activators; further: nearly all actives have a fitted effect of over 55% in size
#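 HEK293 cells carry an SMN2 […]–luciferase reporter in which exon 7 inclusion puts luciferase in frame. Cells were plated 10-12 h before compound addition, then incubated 30-36 h at 37C. ONE-Glo luminescence was read; sodium butyrate at 4.5 mM final served as control.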
# Luc counter – counter-screen: inhibitors of Kinase-Glo firefly luciferase. Kinase-Glo luciferase, ATP luminescence, 8 min. Potency, µM (top dose mostly 38.3 µM), usual class: inhibitors. 200,000 tested, 0.28% active; further: nearly all actives have a fitted effect of over 60% in size
#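 Compound is pinned into ATP-containing buffer (10 uM ATP, imidazole pH 7.2, 7 mM MgCl2). Kinase-Glo luciferase reagent is then added. Light output is recorded following an 8-min room-temperature incubation.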
# Rab9 prom act – activates the Rab9 promoter; 320,000 tested, 2.8% active; AID 485297; Huh7 Rab9 promoter-luciferase reporter, luminescence, 24 h; Potency, µM (series often up to 9.22 µM), hits mostly activators; further: nearly all actives have a fitted effect of over 60% in size
#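 Huh7 cells stably carrying Rab9 promoter–luciferase reporter, plated 1500 cells/well, compound added after 2 h and incubated 24 h at 37 °C; luciferase luminescence then read after 10 min with detection reagent.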
# FLuc modulator – counter-screen for miR-21 project: firefly luciferase inhibitors or activators; P08659; purified FLuc, Km substrates, luminescence inhibition; Potency, µM (top dose mostly 57.5 µM), usual class: inhibitors; 360,000 tested, 6.9% active; AID 588342; further: nearly all actives have a fitted effect of over 55% in size
# Target sequence (P08659 whole entry, looked up): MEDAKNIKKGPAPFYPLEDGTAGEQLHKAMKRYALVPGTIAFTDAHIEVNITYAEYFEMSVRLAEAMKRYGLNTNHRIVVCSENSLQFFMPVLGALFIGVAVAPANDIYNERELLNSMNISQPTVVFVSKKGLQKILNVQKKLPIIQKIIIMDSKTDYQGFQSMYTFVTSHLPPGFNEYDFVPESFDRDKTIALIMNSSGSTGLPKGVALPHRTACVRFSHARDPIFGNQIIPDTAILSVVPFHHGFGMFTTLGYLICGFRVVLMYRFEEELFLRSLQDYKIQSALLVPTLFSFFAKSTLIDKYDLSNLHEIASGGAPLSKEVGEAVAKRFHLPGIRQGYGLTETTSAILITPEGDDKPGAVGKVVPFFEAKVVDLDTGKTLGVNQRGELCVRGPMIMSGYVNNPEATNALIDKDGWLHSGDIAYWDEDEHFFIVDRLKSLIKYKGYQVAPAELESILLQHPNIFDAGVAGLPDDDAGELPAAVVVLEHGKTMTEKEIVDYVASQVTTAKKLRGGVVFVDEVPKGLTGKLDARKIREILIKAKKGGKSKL
#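 Biochemical qHTS of compounds, final roughly 60 µM downward over six points, against 10 nM purified firefly luciferase using Km concentrations of substrates (10 uM D-luciferin, 10 uM ATP) in Tris acetate pH 7.5 buffer; luminescence output.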
# A number is an active result; 0 = inactive; ? = inconclusive; - = not tested or not shown; [ ] = another dose, or the depositor's remark. Hits are enriched below; roughly 7.3% of the tested compounds scored in any of these assays. The call rests on the fitted dose curve; in most records, active means well fitted curve in the direction sought with a large enough effect; inconclusive means small, poorly fitted or top-dose-only effect, or another doubt; inactive means no such curve, though single readings can be large; an effect the other way counts as inactive or inconclusive.
SMILES,NPC1 promoter act,ELG1 genotox,SMN2 splice up,Luc counter,Rab9 prom act,FLuc modulator
COCCNC(=O)Cc1c(C)c2c(cc(C)c3c(C)coc32)oc1=O,0,0,-,-,0,?
Cc1cccc(OCC(=O)Nc2ccc(S(=O)(=O)N(Cc3ccccc3)c3ccccc3)cc2)c1,-,-,-,-,-,0
Cc1c(N=C2C=C(Br)C(=O)C(Br)=C2)c(=O)n(-c2ccccc2)n1C,0,0,0,?,0,15µM
COC(=O)C1=C(C(=O)OC)[C@@H]2N(Cc3ccccc3)c3ccccc3[C@@]23C[C@@H](C(=O)OC)N(S(=O)(=O)c2ccc([N+](=O)[O-])cc2)C3=N1,-,-,0[9.22 µM],0[7.66 µM],-,-
CC(C)(C)c1ccc(S(=O)(=O)NCc2ccc3c(c2)CCN3C(=O)c2ccccc2)cc1,-,-,-,-,-,0
C=CC(C)=C[C@@]1(C)SC(=O)C(C)=C1O,0,-,-,-,0,-
COc1ccc(NCc2cc3cc4c(cc3n(CC(=O)Nc3cc(C)ccc3C)c2=O)OCCO4)cc1,-,-,-,-,-,0
COc1ccc2nc(NC(=O)c3cccc(OCc4c(C)noc4C)c3)sc2c1,0,0,0,0,0,1.5µM
O=C(CCNC(=O)c1ccc(Br)cc1)Nc1nccs1,0,0,0,0,0,0
CCOc1ccc(S(=O)(=O)N/N=C2/CC(c3ccccc3)Oc3ccccc32)cc1 (centres undefined),0,0,?,0,0,21µM
Cn1c(=O)c2c(SCc3ccccn3)nc(C3CC3)nc2n(C)c1=O,0,16.4µM,0,0,0,0
CCc1nc2oc3ccc(C)cc3c(=O)c2cc1C(=O)OC,3.5µM,?,-,-,3.5µM,3µM
Cc1ccc(S(=O)(=O)N(C)CC(=O)Nc2ccc(C)cn2)cc1,0,0,-,-,?,0
O=C1C2C3c4ccccc4C(c4ccccc43)C2C(=O)N1c1nc(-c2ccccc2)cs1 (centres undefined),0,0,0,0,0,0
c1ccc(Nc2nc(-c3ccccc3)ns2)cc1,1.8µM,1.8µM,-,-,1.3µM,2.1µM
CCOC(=O)c1sc(NC(=O)c2cccs2)cc1C,1.41µM,2.06µM,14.1µM,?,1.78µM,1.2µM
Cc1cc(Cl)ccc1Nc1ncccc1C(N)=O,0,?,8.9µM,0,?,15µM
Cn1ccc2cc(-c3csc(N4CCC(C(N)=O)CC4)n3)ccc21,2.82µM,0,-,-,1.26µM,12µM
CCOc1ccc(NC(=S)Nc2cc(-c3ccccc3)[nH]n2)cc1,0,0,0,0,0,21.3µM
COc1ccc(-c2cn3cc(C(F)(F)F)cc(Cl)c3n2)cc1,?,5.8µM,2.8µM,0,2.2µM,3µM
CCOC(=O)N1CCc2c(sc(NC(=O)C3=COCCO3)c2C(N)=O)C1,0,0,-,-,0,11µM
COc1cccc(Nc2nn3c(=O)c4ccccc4nc3s2)c1,?,0,-,-,0,?
Brc1ccc(-c2cn3cc(Cc4ccccc4)sc3n2)cc1,-,-,0,-,-,0.338µM
COC(=O)C1=C(C(=O)OC)[C@@H]2N(Cc3ccccc3)c3ccccc3[C@@]23C[C@@H](C(=O)OC)N(C(=O)NCc2ccccc2)C3=C1,-,-,0,0,-,-
O=C(Nc1cccnc1)c1ccc(-c2ccc(Cl)cc2)o1,?,0,0,0,?,6µM
SMILES,NPC1 promoter act,ELG1 genotox,SMN2 splice up,Luc counter,Rab9 prom act,FLuc modulator
CCc1c(C(=O)NCCc2cccc(C)c2)[nH]c(C)c1C(C)=O,0,0,-,-,0,0
O=C(NCc1ccccc1Cl)c1cnc(N2CCCCC2)c2ccccc12,-,-,-,-,-,0
Nc1nc(Cl)nc2c1ncn2[C@@H]1O[C@H](COP(=O)(O)OP(=O)(O)OP(=O)(O)O)[C@H](O)[C@H]1O,-,-,0,0,-,-
COC(=O)c1nn(-c2ccc3c(c2)CCN3C(C)=O)cc1O,0.5µM,?,?,11µM,3.2µM,0.54µM
CCn1c(NC(=S)Nc2ccccc2)nc2ccccc21,?,0,0,0,?,3.4µM
Cc1ccc2[nH]c(-c3cccc(N)c3)cc2c1,1.8µM,2.3µM,14µM,0,2.2µM,4.8µM
Cc1ccc(C(=O)Nc2ccc(F)cc2F)o1,0,0,0,0,0,0
Cc1ccc(/C=C(\C#N)C(=O)NCC2CCCO2)o1 (centres undefined),0,0,?,0,0,0
Cc1c(C(=O)Nc2nnc(C(F)(F)F)s2)oc2ccccc12,?,0,0,0,?,11µM
CC#CCN1c2ccccc2[C@]23C[C@@H](C(=O)OC)N(S(=O)(=O)c4ccc5c(c4)OCCN5C)C2=NC(C(=O)OC)=C(C(=O)OC)[C@H]13,-,-,0[9.22 µM],0[7.66 µM],-,-
O=C(Nc1ccc(F)cc1F)C(Cc1ccccc1)N1Cc2ccccc2C1=O (centres undefined),-,-,-,-,-,0
Cc1occc1C(=O)N/N=C/c1ccc2c(c1)OCO2,0.5µM,?,-,-,0.35µM,3.8µM
Cc1nc2ncccn2c1-c1csc(NCc2ccco2)n1,0,0,0,0,0,0
Cc1nc2cnc(N3CCNCC3)nc2n(C2CC2)c1=O,-,-,0,0,-,-
O=C(Cn1c(=O)n2nc(-c3cccc(F)c3)nc2c2ccccc21)N1CCN(c2ccccc2F)CC1,-,-,-,-,-,0
CC(C)C1=C[C@@]23CC[C@@H]4[C@](C)(CCC[C@@]4(C)C(=O)O)[C@@H]2C[C@@H]1[C@@H](C(=O)O)[C@@H]3C(=O)O,-,-,0[9.22 µM],0[7.66 µM],-,-
S=C(c1ccc(OCc2ccccc2)cc1)N1CCCC1,?,?,-,-,?,19µM
N=C1SCC(=O)N1c1nc(-c2ccccc2)cs1,2.2µM,?,11µM,0,2µM,5.4µM
COc1ccc2c(c1)NC(c1cccnc1)=NC(c1ccc(F)cc1)=N2,-,-,0,-,-,?
COc1cc(OC)cc(-c2nc(-c3cccc(C)c3)no2)c1,-,-,0,-,-,?
Cc1nnc(C)n1/N=C/c1cc2ccccc2nc1Cl,0,0,0,0,0,0
Cc1cc(NC(=O)c2ccc(Cl)cc2)ccc1NC(=O)c1ccccc1Cl,0,0,-,-,0,12µM
O=C(CCN1C(=O)S/C(=C\c2ccc(Cl)cc2)C1=O)Nc1ccc(C(=O)O)cc1,0,0,-,-,0,15µM
COc1ccc(-c2cc(C(=O)NC3CCCCC3)no2)cc1OC,0,0,-,-,0,0
CCOc1ccc(/C=C2/C(=O)N(c3ccc(OC)cc3)C(=S)N2CC(=O)OC)cc1OCC,?,?,12.6µM,0,?,6.01µM
SMILES,NPC1 promoter act,ELG1 genotox,SMN2 splice up,Luc counter,Rab9 prom act,FLuc modulator
CCCCC1CCC(CCCC(C)CCC(=O)O)CC1 (centres undefined),-,-,0,-,-,27µM
CCCCOc1cccc(NC(=O)c2cccc(C(=O)Nc3cccc(OCCCC)c3)c2)c1,-,-,0,-,-,0
CC(C)C(=O)N1CCN(c2nc(-c3ccc(Cl)cc3)cs2)CC1,0,0,-,0,0,0
Cc1ccn2cc(CC(=O)O)nc2c1,0,0,-,0,0,0
Oc1ccccc1/C=N/NC(=S)NCCc1ccccc1,0,0,-,-,0,27µM
O=C(Nc1cccc(NC(=O)c2ccco2)c1)c1ccc2c(c1)OCCO2,0,0,0,0,0,9.53µM
CC(C)=NNc1nc(-c2ccccc2)cs1,0,?,0,0,0,19µM
COc1ccc(OC)c(/C=N/NC(=O)c2ccc3nc[nH]c3c2)c1,0,0,-,-,0,?
